Screening data: PubChem, National Center for Advancing Translational Sciences (NCATS)
D2 ag-1: agonists of human D2 dopamine receptor (beta-arrestin); activation, % (no concentration beside the values); DiscoveRx PathHunter D2 beta-arrestin, luminescence, 90 min; 100% = 57 uM dopamine signal; AID 624465; actives 0.084% (n = 360,000); in the data active means activation above about 40%; inconclusive means between about 15% and that limit
Target sequence (P14416 whole entry, looked up): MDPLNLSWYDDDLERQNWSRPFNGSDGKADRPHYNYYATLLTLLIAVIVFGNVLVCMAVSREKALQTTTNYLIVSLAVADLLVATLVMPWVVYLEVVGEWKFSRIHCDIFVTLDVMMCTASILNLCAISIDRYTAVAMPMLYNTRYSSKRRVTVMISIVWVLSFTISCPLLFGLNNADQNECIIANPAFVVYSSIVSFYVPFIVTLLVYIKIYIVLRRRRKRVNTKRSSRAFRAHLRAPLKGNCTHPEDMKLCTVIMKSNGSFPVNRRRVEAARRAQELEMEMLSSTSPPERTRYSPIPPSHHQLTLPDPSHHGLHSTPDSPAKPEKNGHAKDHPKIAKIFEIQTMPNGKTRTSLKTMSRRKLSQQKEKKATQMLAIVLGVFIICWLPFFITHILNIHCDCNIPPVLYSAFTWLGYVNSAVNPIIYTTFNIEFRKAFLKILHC
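DiscoveRx PathHunter D2 beta-arrestin cells (2,100/well) attached overnight, then compound-stimulated 90 min at 37 C in HBSS/10 mM HEPES/0.1% Tween-20 buffer; beta-galactosidase complementation read by luminescence after 1 h at ambient temperature. Dopamine 57 uM final (EC100) as control.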
D2 PAM-1: potentiates the human D2 dopamine receptor allosterically; potentiation, % (test concentration not listed); actives 0.23% (n = 360,000); P14416; AID 624464; DiscoveRx D2 beta-arrestin cells, luminescence, 90 min; 100% = 57 uM dopamine signal; in the data active means potentiation above about 50%; inconclusive means mostly about 30% to 49%
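PathHunter D2 cells, attached overnight at 37 deg C, received compound in DMSO plus dopamine at EC20 (50 nM final) for 90 min at 37 deg C. Beta-arrestin recruitment was read as luminescence after 1 h with detection reagent at ambient temperature.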
D2 ag-2: agonists of human D2 dopamine receptor. HEK293 T-REx D2 cells, calcium flux agonist mode. activation, % at 2 µM. actives 0.53% (n = 340,000). AID 485358;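 active means activation over 3 SD above normal in the single-dose calcium agonist read, cut at about 30% in these data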; further: 0% is about no effect
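HEK293 Trex D2 cells, tetracycline-induced, o/n 30 C 5% CO2; no-wash Ca dye, RT 30–90 min; 10-cycle baseline, 23 nl cpd added, kinetic Ca read 180 s; agonist hits = positive Ca response.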
D2 PAM-2: positively modulates the human D2 dopamine receptor allosterically; P14416; HEK293 T-REx D2, calcium flux, EC20 dopamine potentiation; potentiation, % at 10 µM; actives 0.34% (n = 340,000);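 active means potentiation over 3 SD above the plate norm, cut at about 30% in these data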; further: 0% is about no effect
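Potentiation of an EC20 dopamine calcium response measured kinetically over 180 s, after a preceding 180 s compound-only read flagging agonists. Cells: inducible Hek293 Trex D2 line, 4000/well, cultured overnight at 30 C before dye loading.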
D2 antagonist: D2 dopamine receptor (human) antagonism. inhibition, % at 10 µM. AID 485344. P14416. actives 2% (n = 340,000). HEK293 TREx D2 cells, calcium flux, dopamine EC80; in the data active means inhibition above about 30%; inactive means below that, where a call was filed; further: 0% is about no effect
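Calcium flux kinetic readout in an inducible HEK293 TREx D2 line plated overnight at 30 C. After 180 s compound exposure, an EC80 dopamine challenge follows with another 180 s kinetic read to detect antagonism.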
* = called active by the depositor; u = inconclusive; x = not tested or not shown; ! = not confirmed by another sample. Hits are enriched below; roughly 2.4% of the tested compounds scored in any of these assays.

SMILES	D2 ag-1	D2 PAM-1	D2 ag-2	D2 PAM-2	D2 antagonist
CC(=O)Nc1ccc(N=Cc2c(O)c(C(=O)Nc3ccccc3)cc3ccccc23)cc1	9.1	0.8	64.8*	-18.6	18.8
O=c1c2ccccc2nc(-c2ccc([N+](=O)[O-])cc2)n1O	2.4	-6.7	-0.2	31.1*	4.2
CCSc1nc(-c2ccc(Cl)cc2)nc2c1Cc1c(CO)cnc(C)c1O2	x	x	1.0	2.7	x
Cc1cc(NC(=O)Nc2ccc(F)cc2F)n(C)n1	-3.9	-9.7	6.3	-4.5	13.3
CC(=O)Nc1ccc(C(=O)COC(=O)c2cccs2)c(F)c1	-2.5	3.4	0.3	0.8	34.7*
O=C(Nc1ccccc1)N(Cc1c[nH]c2ccccc12)C1CCCCCC1	x	x	-1.5	-3.9	x
CCOC(=O)c1c(NC(=O)Nc2ccc(Cl)cc2)sc(C)c1C	0.4	-37.0	-0.9	-15.5	35.8*
COc1ccc(C(=O)Nc2c(O)ccc3ccccc23)cc1OC	-0.1	17.1	x	x	x
CCCCn1cc(S(=O)(=O)c2ccc(CC)cc2)c(=O)c2cc(F)c(N3CCOCC3)cc21	x	x	-0.1	-3.6	x
O=C(Cc1ccccc1)N/N=C/c1ccccc1Cl	-3.6	-12.4	-0.6	1.4	31.2*
O=C(Nc1ccccc1)C1=C(c2ccccc2)S(=O)(=O)CCS1(=O)=O	-4.6	-19.2	2.9	58.4*	-2.7
CNS(=O)(=O)c1cn(CC(=O)Nc2ccc(OC)cc2OC)cc1S(=O)(=O)NC	x	x	0.1	-4.4	x
CCCCCCCC(=O)Oc1ccc(C(=O)Nc2cc(C)on2)cc1	-0.4	-0.4	-0.8	-9.2	37.0*
CCOC(=O)c1ccc(Nc2ccc(C(C)=O)cc2)cc1	3.2	4.5	x	x	x
Fc1cccc(F)c1CN1CCN(c2ncccn2)CC1	u	20.9	33.5*	-13.5	-2.6
Cc1ccc(CCNC(=O)CCS(=O)(=O)c2cc3c(cc2C)NC(=O)CO3)cc1	0.3	-6.4	0.1	16.4	42.6*
Cc1ccc(Sc2c(C)nn(C(=O)c3ccc(Cl)cc3)c2C)cc1	x	x	-0.8	-8.9	x
O=C(Nc1ccc(O)c2c(=O)cc(-c3ccccc3Cl)oc12)c1cccc(Cl)c1	-2.7	-7.7	0.1	1.5	23.5
NS(=O)(=O)c1ccc(CCNC(=O)Cn2c(=O)c3cccn3c3ccc(F)cc32)cc1	x	x	0.6	-6.4	x
CC(=O)Nc1ccc(C(=O)N2CCCC2)cc1	-1.2	-21.7	-0.2	32.2*	1.4
Cc1ccc(NC2=Nc3ccccc3CC2)cc1	-5.1	-56.0	0.9	-26.9	60.6*
O=C(O)c1cc(-c2ccccc2)nc2ccccc12	-7.3	-4.4	-1.4	0.2	40.3*!
CCOc1cccc2sc(Nc3nc4ccc(NC(C)=O)cc4s3)nc12	4.0	4.3	0.8	-13.8	30.8*
Cc1cc2oc(C(=O)Nc3nonc3C)c(C)c2cc1Cl	-1.2	-7.1	0.2	33.8*	12.2
CC(NCc1ccc2c(c1)OCO2)C(=O)N1CCc2ccccc21 (centres undefined)	-7.1	-39.5	-1.2	-27.0	43.6*
SMILES	D2 ag-1	D2 PAM-1	D2 ag-2	D2 PAM-2	D2 antagonist
COc1ccc(Cl)cc1CN1CCN(c2nc(C)cc(C)c2C#N)CC1	-2.7	-29.3	-0.4	-25.0	41.3*
Cc1ccc(-n2ncc3c(NC4CCCCC4)ncnc32)cc1	x	x	-0.4	8.4	x
Cc1ccc(N(Cc2cccs2)C(=O)C(C)Oc2ccc(Cl)c(C)c2)cc1 (centres undefined)	x	x	0.6	-16.8	x
O=C(NNS(=O)(=O)c1ccccc1[N+](=O)[O-])c1cccc(Br)c1	2.6	11.5	x	x	x
Cc1ccc(C)c(SCC(=O)Nc2cc(S(=O)(=O)N3CCOCC3)ccc2C)c1	-4.7	-2.3	0.5	-5.3	53.1*
COc1ccccc1N1CCN(C(CNS(=O)(=O)c2cccs2)c2cccnc2)CC1 (centres undefined)	-3.4	-15.6	5.7	-8.9	6.9
COc1ccc(-n2cc(C(=O)NC(C)c3ccccc3)c3ccccc3c2=O)cc1 (centres undefined)	x	x	-0.3	3.6	x
O=C(CCC(=O)N1CCOc2ccc(Cl)cc21)NCCCN1CCN(c2ccccc2F)CC1	0.7	-11.4	36.1*	-15.2	85.8*
O=C(NCCc1ccccc1)c1ccc(CS(=O)(=O)c2ccc(Cl)cc2)o1	-2.7	-12.5	-0.3	-0.3	31.0*
